The values that follow come from PubChem BioAssay (NCATS).

Records with an inconclusive call do not appear. Active and inactive are the calls of the source. Unless noted, the call rests on the fitted dose curve; in most records, active means well fitted curve in the direction sought with a large enough effect; inconclusive means small, poorly fitted or top-dose-only effect, or another doubt; inactive means no such curve, though single readings can be large; an effect the other way counts as inactive or inconclusive.

A short description of test [1]: AP1 Signaling Pathway (AID 357; active means well fitted curve in either direction with a large enough effect, not every such curve was filed as active; further: on the % scale 0 is the no-effect control and ±100 the full control effect). In a few lines: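 AP-1-bla ME-180 cells with beta-lactamase reporter under AP-1 response element, stimulated with EC50 EGF; compounds titrated, 5 hours at 37 degrees Celsius. CCF4 read at 460/530 nm ratio; positive and negative modulators judged by AC50.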
Test [2] addresses Cytochrome P450 1A2 (Homo sapiens) (UniProt P05177). Kind of test: p450-cyp1a2 (AID 410; calls by dose curve; further: potency means the concentration at half of the fitted maximal effect;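 on activity change, negative = inhibition: -100% = full effect of reference inhibitor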). The method, boiled down:
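Human CYP1A2 (20nM) demethylated Luciferin-ME at its Km (100uM) in 100mM KPO4. After 10 min compound preincubation, NADPH regeneration ran the reaction 60 min at room temperature. Luciferin was read by luminescence, normalized to 57 uM furafylline.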

A short description of test [3]: NFAT Signaling Pathway (AID 444; active means well fitted curve in either direction with a large enough effect, not every such curve was filed as active;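 further: carbachol stimulus at about its EC50 of 1 µM final; on the % scale 0 is the no-effect control and ±100 the full control effect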). Conditions: Jurkat NFAT-bla M1, carbachol, beta-lactamase ratio, 5 h; at 17.2 µM (top of the series) unless noted. In a few lines: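 Jurkat cells carrying an NFAT-driven β-lactamase reporter and co-transfected muscarinic M1 receptor were treated with compound plus carbachol (1 uM final, an EC50 level) for 5 h at 37 °C. CCF4 loading followed for 1 h at RT; 460/530 nm ratio gave %activity.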

A short description of test [4]: Stat Signaling Pathway (AID 446; active means well fitted curve in either direction with a large enough effect, not every such curve was filed as active;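 further: ME-180 cervical cancer cells given 40 pM IL-6 alongside compound; SIE-controlled beta-lactamase reporter measured as 460/530 nm FRET emission ratio; on the % scale 0 is the no-effect control and ±100 the full control effect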). The method, boiled down: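 Reporter line: ME-180 cervical carcinoma, SIE-beta-lactamase. Treatment: compound with 40 pM IL-6, 5 hrs, 37 C, in low-serum OPTI-MEM with 10 mM HEPES pH 7.3. Detection: 460/530 nm fluorescence.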
Test [5] has as its target Glucocorticoid receptor (Homo sapiens) (UniProt P04150). Kind of test: GR-EFC Redistribution (AID 451; calls by dose curve; further: potency means the concentration at half of the fitted maximal effect). Conditions: CHO-K1 GR-EFC translocation, beta-gal luminescence, 2 h. The method, boiled down: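 CHO-K1 cells stably expressing nuclear-localized β-gal enzyme acceptor and GR fused C-terminally to the enzyme donor fragment; ligand-driven nuclear translocation restores β-gal by complementation. Compounds titrated up to 46 uM final, 2 h at 37 °C; luminescence read.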

The target in test [6] is Mitogen-activated protein kinase 10 (Mus musculus) (UniProt Q61831). Kind of test: JNK3 AlphaScreen Assay (AID 530; active means well fitted curve in either direction with a large enough effect, not every such curve was filed as active;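 further: kinase came from lysate of stimulated human HepG2 cells; signal reports phosphorylation of biotinylated GST-cJun 1-79 at Ser73 with 10 µM ATP; on the % scale 0 is the no-effect control and ±100 the full control effect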). The method, boiled down:
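JNK3 came from HepG2 lysates pre-activated with IL-1beta and TNF-alpha and phosphorylated biotinylated GST-cJun (1-79) at 10 uM ATP, pH 7.6, room temperature. Compounds were titrated. AlphaScreen signal used anti-phospho-cJun (Ser73) antibody.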
Background: Bead proximity is the source of the signal in Alpha formats.

The target of test [7] is 3',5'-cyclic-AMP phosphodiesterase 4B (Homo sapiens) (UniProt Q07343). Kind of test: qHTS Assay for Inhibitors of PDE-IV (AID 607; active means well fitted activation curve with a large enough effect in the main read-out, with a control signal flat, not every such curve was filed as active; further: % of control where 0% means no effect). In a few lines:
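Cell-based read-out of cAMP via a modified cyclic nucleotide-gated channel and membrane potential dye (535/590 nm) in HEK293 cells expressing PDE4 endogenously. Compounds tested up to 22.9 uM final; 100 uM RO 20-1724 reference.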

The nature of test [8]: qHTS Assay for Lipid Storage Modulators (AID 1519; calls by dose curve). To be noted: Drosophila S3 cells, BODIPY lipid droplet/cell ratio, laser cytometry, cells loaded with oleic acid; for activity change, negative = inhibition: at 25.7 µM (top of the series). In a few lines: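 Cells seeded at 5,000 per well were treated with compounds over a concentration series and loaded with oleic acid (400 uM, as added). Lipid droplet fluorescence (488 nm excitation, 500-530 nm channel) was read by laser-scanning cytometry and normalized to 20 uM Triacsin C.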

Test [9] has as its target ATP-dependent 6-phosphofructokinase (Trypanosoma brucei brucei) (UniProt O15648). Kind of test: qHTS Assay to Find Inhibitors of T. brucei phosphofructokinase: hit validation (AID 492961). The method, boiled down:
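Percent activity derived from corrected luminescence, normalized between 0x and 1x enzyme controls, then fitted to concentration-response curves. Conditions: 1.25 nM PFK, 0.1 mM ATP, 0.5 mM F6P, 45 min RT.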

Test [10] addresses Ubiquitin carboxyl-terminal hydrolase 1 (Homo sapiens) (UniProt O94782). Kind of test: Inhibitors of USP1/UAF1: Pilot qHTS (AID 504865).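 Further: rhodamine fluorescence freed from ubiquitin-rhodamine substrate followed over time; top concentration of the series differs between compounds; on the % scale 0 is the no-effect control and ±100 the full control effect; nearly all actives have a fitted effect of over 35% in size.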 In a few lines:
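Kinetic fluorescence assay: 1nM USP1/UAF1, 15 min compound preincubation, then 150nM Ub-Rho; 480/540 nm.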
In general terms: qHTS replaces the single test concentration by a dilution series.

For test [11], the target named is Luciferin 4-monooxygenase (Photinus pyralis) (UniProt P08659). In words: Biochemical firefly luciferase enzyme assay for NPC (AID 624030).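 Further: purified P. pyralis luciferase at 10 nM with luciferin and ATP substrate; 0% = DMSO and -100% = full luciferase inhibition by PTC124 control; nearly all actives have a fitted effect of over 70% in size.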 In a few lines: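 Counter-screen for direct inhibition of the luciferase enzyme by approved-drug library compounds, run at 10 nM enzyme in 50 mM Tris acetate (final). Luminescence was read within 5 min of enzyme-buffer addition and normalized to PTC124 versus DMSO (0%).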

A short description of test [12]: qHTS profiling for inhibitors of Plasmodium falciparum proliferation (AID 504749). Further: nearly all actives have a fitted effect of over 60% in size. Further: potency means the concentration at half of the fitted maximal effect.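 On activity, negative = inhibition: 0% = DMSO vehicle and full inhibition = artemisinin control.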 To be noted: P. falciparum in erythrocytes, SYBR Green DNA, 72 h, at 12.8 µM (top of the series). In a few lines: (§1)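 P. falciparum-infected erythrocytes (0.3% parasitemia, 2.5% hematocrit final) were exposed to compounds for 72 h at 37 C in 5% CO2, then lysed with SYBR Green buffer overnight at room temperature; parasite DNA fluorescence was normalized to artemisinin and DMSO controls.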

Test [13] relates to 3D7. Described as above. To be noted: P. falciparum in erythrocytes, SYBR Green DNA, 72 h; series mostly up to 12.8 µM. In a few lines: as §1
In test [14] the test system is C2A. The description is as above. To be noted: P. falciparum in erythrocytes, SYBR Green DNA, 72 h; series mostly up to 12.8 µM. In a few lines:
as §1

The test system of test [15] is CP217. The description is as above. Conditions: P. falciparum in erythrocytes, SYBR Green DNA, 72 h; series mostly up to 12.8 µM. The method, boiled down:
as §1

Test [16] deals with CP250. The test is described as above. Conditions: P. falciparum in erythrocytes, SYBR Green DNA, 72 h; series mostly up to 12.8 µM. In a few lines: as §1
Test [17] relates to FAB9. Described as above. Conditions: P. falciparum in erythrocytes, SYBR Green DNA, 72 h; series mostly up to 12.8 µM. The method, boiled down:
as §1

For test [18], the system named is JCK. Described as above. Conditions: P. falciparum in erythrocytes, SYBR Green DNA, 72 h; series mostly up to 12.8 µM. The method, boiled down: as §1
Test [19] relates to PC49. The test is described as above. Conditions: P. falciparum in erythrocytes, SYBR Green DNA, 72 h; series mostly up to 12.8 µM. The method, boiled down:
as §1

The target of test [20] is Glucocorticoid receptor (Homo sapiens) (UniProt P04150). In words: GR-GFP Redistribution (AID 450;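 active means compounds whose dose series gives a full or clear partial fitted curve of increased nuclear translocation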; further: potency means the concentration at half of the fitted maximal effect). To be noted: U2OS GR-GFP nuclear translocation, laser cytometry, 2 h.
[21] abbreviates: measured here: cell count channel max response.
The mark [22] stands for this setting: measured here: lipid channel max response.

Luciferin 4-monooxygenase (Photinus pyralis), sequence (P08659 whole entry, looked up): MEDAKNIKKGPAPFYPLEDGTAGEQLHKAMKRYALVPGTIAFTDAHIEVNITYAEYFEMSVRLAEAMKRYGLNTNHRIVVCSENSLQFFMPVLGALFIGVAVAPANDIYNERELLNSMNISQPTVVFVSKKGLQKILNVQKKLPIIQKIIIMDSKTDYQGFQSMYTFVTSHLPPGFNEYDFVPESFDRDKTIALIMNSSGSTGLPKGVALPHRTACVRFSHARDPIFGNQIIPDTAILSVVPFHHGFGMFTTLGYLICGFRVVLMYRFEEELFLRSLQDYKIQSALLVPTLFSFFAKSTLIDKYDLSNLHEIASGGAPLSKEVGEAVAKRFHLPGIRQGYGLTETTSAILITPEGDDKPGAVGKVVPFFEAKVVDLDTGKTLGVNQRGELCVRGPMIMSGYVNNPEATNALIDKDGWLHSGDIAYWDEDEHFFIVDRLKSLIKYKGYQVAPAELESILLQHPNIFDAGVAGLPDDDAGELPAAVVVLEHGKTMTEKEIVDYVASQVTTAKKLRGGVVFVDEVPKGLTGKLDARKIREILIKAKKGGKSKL
3',5'-cyclic-AMP phosphodiesterase 4B (Homo sapiens), sequence (Q07343 whole entry, looked up): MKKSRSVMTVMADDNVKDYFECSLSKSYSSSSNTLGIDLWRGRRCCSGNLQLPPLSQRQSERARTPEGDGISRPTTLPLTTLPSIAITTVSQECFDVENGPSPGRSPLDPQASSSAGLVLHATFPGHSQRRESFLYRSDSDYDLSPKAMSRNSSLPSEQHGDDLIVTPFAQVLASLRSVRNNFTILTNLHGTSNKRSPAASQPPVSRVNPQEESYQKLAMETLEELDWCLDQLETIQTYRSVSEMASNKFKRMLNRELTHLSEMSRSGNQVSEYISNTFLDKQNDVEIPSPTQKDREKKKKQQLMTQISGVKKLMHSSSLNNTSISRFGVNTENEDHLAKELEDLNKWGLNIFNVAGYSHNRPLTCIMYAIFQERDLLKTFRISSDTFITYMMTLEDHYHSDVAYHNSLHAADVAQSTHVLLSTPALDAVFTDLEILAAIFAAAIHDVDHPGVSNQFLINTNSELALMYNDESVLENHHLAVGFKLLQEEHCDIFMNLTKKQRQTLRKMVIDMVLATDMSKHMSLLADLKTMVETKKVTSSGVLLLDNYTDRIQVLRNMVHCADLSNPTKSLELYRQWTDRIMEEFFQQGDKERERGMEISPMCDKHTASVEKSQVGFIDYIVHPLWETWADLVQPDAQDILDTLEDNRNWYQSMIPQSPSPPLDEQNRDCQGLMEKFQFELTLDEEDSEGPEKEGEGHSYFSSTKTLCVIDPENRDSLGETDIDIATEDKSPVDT
Glucocorticoid receptor (Homo sapiens), sequence (P04150 whole entry, looked up, the tested form may be a part): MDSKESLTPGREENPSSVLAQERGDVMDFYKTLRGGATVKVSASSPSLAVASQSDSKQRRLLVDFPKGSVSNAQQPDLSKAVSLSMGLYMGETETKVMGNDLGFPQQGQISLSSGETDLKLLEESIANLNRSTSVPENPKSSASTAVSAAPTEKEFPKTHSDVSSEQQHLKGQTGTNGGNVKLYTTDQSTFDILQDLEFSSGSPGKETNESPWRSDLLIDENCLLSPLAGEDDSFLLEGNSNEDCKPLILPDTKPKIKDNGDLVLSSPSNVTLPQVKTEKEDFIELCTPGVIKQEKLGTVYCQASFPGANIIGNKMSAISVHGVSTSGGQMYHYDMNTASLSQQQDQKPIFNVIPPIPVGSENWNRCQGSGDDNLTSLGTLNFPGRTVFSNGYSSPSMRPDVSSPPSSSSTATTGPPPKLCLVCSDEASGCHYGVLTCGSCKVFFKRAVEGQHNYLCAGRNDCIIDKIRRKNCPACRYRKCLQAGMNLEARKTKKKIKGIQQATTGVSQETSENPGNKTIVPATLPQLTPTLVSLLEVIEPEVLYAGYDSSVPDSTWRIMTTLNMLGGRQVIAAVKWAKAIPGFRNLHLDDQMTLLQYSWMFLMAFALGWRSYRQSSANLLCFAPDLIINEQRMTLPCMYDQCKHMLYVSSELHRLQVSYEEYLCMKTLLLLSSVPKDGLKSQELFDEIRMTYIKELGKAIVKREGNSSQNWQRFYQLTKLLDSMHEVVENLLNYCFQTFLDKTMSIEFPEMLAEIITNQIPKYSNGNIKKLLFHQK
Ubiquitin carboxyl-terminal hydrolase 1 (Homo sapiens), sequence (O94782 whole entry, looked up): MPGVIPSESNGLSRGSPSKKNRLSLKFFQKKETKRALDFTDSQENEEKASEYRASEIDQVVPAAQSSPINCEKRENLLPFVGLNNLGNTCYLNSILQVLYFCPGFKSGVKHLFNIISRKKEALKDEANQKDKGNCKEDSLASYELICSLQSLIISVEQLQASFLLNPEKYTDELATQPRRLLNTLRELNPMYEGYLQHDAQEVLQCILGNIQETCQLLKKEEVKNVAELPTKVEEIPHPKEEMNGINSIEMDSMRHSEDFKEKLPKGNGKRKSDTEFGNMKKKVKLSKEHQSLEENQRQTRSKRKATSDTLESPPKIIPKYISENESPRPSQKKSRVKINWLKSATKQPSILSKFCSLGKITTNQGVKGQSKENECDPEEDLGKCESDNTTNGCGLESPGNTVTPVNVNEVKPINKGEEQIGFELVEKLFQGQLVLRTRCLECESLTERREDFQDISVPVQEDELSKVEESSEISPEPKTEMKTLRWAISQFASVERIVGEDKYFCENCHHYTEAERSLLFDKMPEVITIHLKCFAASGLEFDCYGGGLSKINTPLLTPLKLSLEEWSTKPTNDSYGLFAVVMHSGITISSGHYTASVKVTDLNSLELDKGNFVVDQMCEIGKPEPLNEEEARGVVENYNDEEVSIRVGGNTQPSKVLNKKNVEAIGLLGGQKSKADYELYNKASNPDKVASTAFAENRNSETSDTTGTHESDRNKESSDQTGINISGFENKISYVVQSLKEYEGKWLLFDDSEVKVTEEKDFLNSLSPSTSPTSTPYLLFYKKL
ATP-dependent 6-phosphofructokinase (Trypanosoma brucei brucei), sequence (O15648 whole entry, looked up): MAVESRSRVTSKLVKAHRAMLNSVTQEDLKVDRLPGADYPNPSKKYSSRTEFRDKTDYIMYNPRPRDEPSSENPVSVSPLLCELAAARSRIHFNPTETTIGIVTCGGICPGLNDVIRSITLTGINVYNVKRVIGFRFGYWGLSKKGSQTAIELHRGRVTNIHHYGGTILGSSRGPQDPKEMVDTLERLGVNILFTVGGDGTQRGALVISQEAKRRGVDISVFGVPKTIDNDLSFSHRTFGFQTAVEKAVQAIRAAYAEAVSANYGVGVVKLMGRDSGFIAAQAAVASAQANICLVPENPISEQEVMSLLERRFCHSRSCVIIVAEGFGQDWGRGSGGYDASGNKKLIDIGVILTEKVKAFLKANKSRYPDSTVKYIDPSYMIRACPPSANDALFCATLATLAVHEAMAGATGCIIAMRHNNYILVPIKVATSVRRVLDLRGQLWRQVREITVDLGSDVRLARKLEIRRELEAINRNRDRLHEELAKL
Cytochrome P450 1A2 (Homo sapiens), sequence (P05177 whole entry, looked up): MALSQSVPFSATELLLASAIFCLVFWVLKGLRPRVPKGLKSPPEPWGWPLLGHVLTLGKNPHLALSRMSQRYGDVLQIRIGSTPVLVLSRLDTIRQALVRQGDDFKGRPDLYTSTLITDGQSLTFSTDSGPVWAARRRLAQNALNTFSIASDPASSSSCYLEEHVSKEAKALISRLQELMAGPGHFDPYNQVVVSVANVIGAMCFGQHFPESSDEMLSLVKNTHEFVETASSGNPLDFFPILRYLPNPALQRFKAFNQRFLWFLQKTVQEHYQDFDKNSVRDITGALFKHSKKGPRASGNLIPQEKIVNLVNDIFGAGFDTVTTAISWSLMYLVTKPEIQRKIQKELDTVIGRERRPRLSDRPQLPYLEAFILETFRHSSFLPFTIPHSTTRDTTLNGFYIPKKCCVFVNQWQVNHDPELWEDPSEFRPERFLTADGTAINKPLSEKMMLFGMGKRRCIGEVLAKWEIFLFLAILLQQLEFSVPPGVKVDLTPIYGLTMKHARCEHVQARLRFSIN

For `CC(C)(C)NC[C@H](O)COc1cccc2c1CCC(=O)N2`, the result in test [1], in test [4], in test [7] and in test [9] was inactive. The Potency entry in test [2], in [6], in test [10], in [11], in [13] and in [14] was “inactive” throughout. Besides, the Potency entry in test [15], in test [16], in [17] and in test [19] was “inactive” throughout. The activity change, negative = inhibition was -6.75% (inactive) in test [3] and -0.554% (inactive) in [8]. Also, the Potency is > 20.6 µM (inactive) in [5] and 8.91 µM (active) in [18]. In addition, the max response in [8] (setting [21]) is -2.13%; in test [8] (setting [22]), -1.05%. For the same compound, the values for the activity, negative = inhibition in test [12] (parasite line A) and in [12] (parasite line B) were 7.75% (inactive) and -1.3% (inactive), respectively.
As to `CN(C)/N=N\c1nc[nH]c1C(N)=O`, the call in test [1], in test [4] and in test [7] was inactive. Besides, the Potency result in test [2], in [6] and in test [10] was “inactive” in each case. The values for the activity change, negative = inhibition in test [3] and in [8] were 3.5% (inactive) and 0.337% (inactive), respectively. For the same compound, the Potency in [20] was > 20.6 µM (inactive). In addition, the max response in test [8] (setting [21]) is 10.1%; in [8] (setting [22]) it was 7.48%.
In the case of `C=CCOc1ccccc1OC[C@H](O)CNC(C)C`, the outcome in [1], in test [4], in test [7] and in test [9] was inactive. Moreover, the Potency in test [2] is 5.01 µM (active); in test [20] it was > 20.6 µM (inactive). Further, the activity change, negative = inhibition in test [3] was -9.75% (inactive); in [8] it was 2.07% (inactive). Moreover, the Potency entry in test [6], in [10], in [11], in test [13], in test [14] and in [15] was “inactive” throughout. For the same compound, the Potency result in [16], in test [17], in test [18] and in [19] was “inactive” in each case. In addition, the max response was -12.4% in test [8] (setting [21]) and -9.74% in test [8] (setting [22]). Also, the figures for the activity, negative = inhibition in test [12] (parasite line A) and in test [12] (parasite line B) were -6.89% (inactive) and -26.4% (inactive), respectively.
As to `CS(=O)(=O)c1ccc([C@H](O)[C@H](CO)NC(=O)C(Cl)Cl)cc1`, the result in [1], in test [4], in test [7] and in test [9] was inactive. The Potency entry in test [2], in test [6], in [10], in [11], in [13] and in test [14] was “inactive” throughout. Moreover, the Potency result in [15], in test [16], in test [17], in test [18] and in [19] was “inactive” in each case. The activity change, negative = inhibition in test [3] is 1.44% (inactive); in [8], -0.717% (inactive). The Potency in [5] is > 20.6 µM (inactive). The results for the max response in test [8] (setting [21]) and in test [8] (setting [22]) were 3.5% and 5.27%, respectively. The activity, negative = inhibition in test [12] (parasite line A) is -20.3% (inactive); in [12] (parasite line B), -19.1% (inactive).
As for `CO[C@H]1[C@H](O[C@H]2O[C@@H](C)[C@@H](O[C@@H]3C[C@](C)(O)[C@H](OC(=O)CC(C)C)[C@H](C)O3)[C@@H](N(C)C)[C@@H]2O)[C@@H](CC=O)C[C@@H](C)[C@@H](O)/C=C\C=C/C[C@@H](C)OC(=O)C[C@H]1OC(C)=O`, the result in [1], in test [4], in test [7] and in [9] was inactive. The Potency result in test [2], in test [6], in test [11], in [13], in test [17] and in test [18] was “inactive” in each case. In addition, in [19], the Potency result was “inactive”. The figures for the activity change, negative = inhibition in [3] and in test [8] were -0.256% (inactive) and -3.13% (inactive), respectively. Moreover, the Potency in [20] is > 20.6 µM (inactive). The max response in test [8] (setting [21]) is -10.5%; in test [8] (setting [22]), -14%.
